Reference: the supplement of paper PMC10646978
± gives the standard deviation.

system: RAW-Dual (murine macrophage reporter line); assay: NF-kB reporter (SEAP) activity fold change vs agonist alone; higher = enhanced NF-kB activity; settings: modulator concentration 10 µM; agonist: CpG ODN 1826 0.5 ug/mL
Procedure, shortened: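 In 384-well plates holding 50 000 RAW-Dual murine macrophage reporter cells per well, compound at 10 μM final was pre-incubated for 1 hour at 37 °C, after which a PRR agonist was added overnight. Supernatant SEAP read with QUANTI-Blue at 620 nm absorbance reported NF-κB, and Lucia luciferase read with QUANTI-Luc luminescence reported IRF. Fold change values come from dividing each reporter signal by the mean of agonist-only control wells on the same plate, averaged over replicate plates with propagated errors.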

Q: `CC(C)COc1ccc(CNC(=O)N(Cc2ccc(F)cc2)C2CCN(C)CC2)cc1.CC(C)COc1ccc(CNC(=O)N(Cc2ccc(F)cc2)C2CCN(C)CC2)cc1.O=C(O)[C@H](O)[C@@H](O)C(=O)O` was tested. Which NF-kB reporter did it give?
A: The NF-kB reporter was 0.136 ± 0.016.

Q: For `O=C1c2cccc3c2[C@H](CCC3)CN1[C@@H]1CN2CCC1CC2` [Prestw-1783], which NF-kB reporter is on record?
A: The NF-kB reporter was 0.953 ± 0.06.

Q: Which NF-kB reporter does the source give for `COc1cc2nc(N3CCN(C(=O)c4ccco4)CC3)nc(N)c2cc1OC.Cl` here?
A: Its NF-kB reporter is 0.888 ± 0.21.

Q: For `Cc1cc(C(=O)Nc2ccc(-n3nnn(C)c3=O)cc2)c(C)o1`, which NF-kB reporter is on record?
A: The NF-kB reporter was 1.01 ± 0.077.

Q: Which NF-kB reporter does the source give for `Cc1ccc(-c2cc(C(F)(F)F)n3nc(C(=O)NCCCN4CCOCC4)cc3n2)cc1` here?
A: The NF-kB reporter was 0.995 ± 0.083.

Q: With `Cc1cccc(NC(=O)Cc2c(C)nc(SCc3ccccc3F)[nH]c2=O)c1C` as the compound, how does the NF-kB reporter read?
A: Its NF-kB reporter is 0.996 ± 0.059.

Q: How did the NF-kB reporter turn out when `Cc1ccc2sc(NC(=O)c3cccc(N4C(=O)CCC4=O)c3)nc2c1C` was run?
A: The NF-kB reporter was 0.946 ± 0.097.

Q: `Cc1cc(C)n(CCNc2nc3ccccc3s2)n1` was tested. Which NF-kB reporter did it give?
A: Its NF-kB reporter is 1.07 ± 0.1.

Q: `Cc1ccc(C(=O)N(CCCN)[C@@H](c2nc3cc(Cl)ccc3c(=O)n2Cc2ccccc2)C(C)C)cc1` was tested. Which NF-kB reporter did it give?
A: Its NF-kB reporter is 0.186 ± 0.034.

Q: With `CC1=C(C(=O)OC(C)C)C(c2cccc([N+](=O)[O-])c2)C(C(=O)OC2CN(C(c3ccccc3)c3ccccc3)C2)=C(N)N1` (stereo not given) as the compound, how does the NF-kB reporter read?
A: Its NF-kB reporter is 1.58 ± 0.068.

Q: Which NF-kB reporter does the source give for `COC(=O)C1=C(C)NC2=C(C(=O)CC(C)(C)C2)C1c1ccc(OC)c(O)c1` (stereo not given) here?
A: The NF-kB reporter was 1.02 ± 0.095.

Q: `O=C(Nc1cc(C(F)(F)F)cc(C(F)(F)F)c1)c1ccco1` was tested. Which NF-kB reporter did it give?
A: The NF-kB reporter was 0.816 ± 0.11.

Q: `O=C(CSc1ccc2ccccc2n1)NC1=NCCS1` was tested. Which NF-kB reporter did it give?
A: Its NF-kB reporter is 0.89 ± 0.051.

Q: `CC(C)n1cnc(S(=O)(=O)N2CCC(S(=O)(=O)Cc3ccccc3)CC2)c1` was tested. Which NF-kB reporter did it give?
A: Its NF-kB reporter is 0.891 ± 0.05.

Q: For `CCNc1cc(C)nc(Nc2ccc(NC(=O)c3ccc(OC)c(OC)c3)cc2)n1`, which NF-kB reporter is on record?
A: Its NF-kB reporter is 0.118 ± 0.0094.
